Source: the supplement of paper PMC11732987, “Enantioselective OTUD7B fragment discovery through chemoproteomics screening and high-throughput optimisation” (Communications Chemistry, 2025)

Compound: ClCC(=O)NC1(CCCC1)C#N
Experiment: log2 ratio of Biotin-Ahx-Ub-VS probe labelling (compound/DMSO); higher = less target engagement, active = hit call of the paper (q ≤ 0.05, log2 ratio ≤ -1)
Details: compound concentration: 50uM; treatment time: 3 h
Method: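 Round 2 competitive ABPP in HEK293T lysate. Compounds were tested at 50 and 200 µM for 3 h, followed by Biotin-Ahx-Ub-VS enrichment and diaPASEF LC-MS/MS. Values are the average log2 ratio (compound/DMSO) from an unpaired t-test (n=3 treated, n=26 DMSO).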

UniProt Q8NB14, sequence (Q8NB14 whole entry): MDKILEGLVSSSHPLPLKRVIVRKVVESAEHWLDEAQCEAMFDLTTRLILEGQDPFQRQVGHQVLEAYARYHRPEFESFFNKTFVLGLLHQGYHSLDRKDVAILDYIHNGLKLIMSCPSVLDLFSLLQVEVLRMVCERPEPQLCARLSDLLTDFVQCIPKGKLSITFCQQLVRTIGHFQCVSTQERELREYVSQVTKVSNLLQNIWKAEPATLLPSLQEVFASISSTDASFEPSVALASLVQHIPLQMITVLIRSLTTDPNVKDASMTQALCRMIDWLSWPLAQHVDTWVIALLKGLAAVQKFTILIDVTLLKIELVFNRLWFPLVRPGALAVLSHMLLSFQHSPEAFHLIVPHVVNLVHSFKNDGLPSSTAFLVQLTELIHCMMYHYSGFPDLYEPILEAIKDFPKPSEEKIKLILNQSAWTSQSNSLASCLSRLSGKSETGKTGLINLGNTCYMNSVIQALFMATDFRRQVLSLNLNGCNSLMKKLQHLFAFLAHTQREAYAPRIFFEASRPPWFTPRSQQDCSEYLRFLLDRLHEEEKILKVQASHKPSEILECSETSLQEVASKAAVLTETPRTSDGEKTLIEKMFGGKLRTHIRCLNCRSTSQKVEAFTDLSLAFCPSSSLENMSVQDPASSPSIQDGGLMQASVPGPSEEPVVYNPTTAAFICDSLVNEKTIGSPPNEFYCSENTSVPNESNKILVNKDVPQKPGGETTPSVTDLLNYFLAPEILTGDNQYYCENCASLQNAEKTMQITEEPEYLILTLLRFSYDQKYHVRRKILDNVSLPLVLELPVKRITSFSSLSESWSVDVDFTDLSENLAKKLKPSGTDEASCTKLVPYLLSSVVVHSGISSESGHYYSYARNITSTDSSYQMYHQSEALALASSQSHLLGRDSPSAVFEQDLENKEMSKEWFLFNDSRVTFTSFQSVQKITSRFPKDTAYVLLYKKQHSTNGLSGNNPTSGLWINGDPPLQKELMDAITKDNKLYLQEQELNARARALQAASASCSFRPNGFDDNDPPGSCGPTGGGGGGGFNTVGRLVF
UniProt Q9UPT9, sequence (Q9UPT9 whole entry): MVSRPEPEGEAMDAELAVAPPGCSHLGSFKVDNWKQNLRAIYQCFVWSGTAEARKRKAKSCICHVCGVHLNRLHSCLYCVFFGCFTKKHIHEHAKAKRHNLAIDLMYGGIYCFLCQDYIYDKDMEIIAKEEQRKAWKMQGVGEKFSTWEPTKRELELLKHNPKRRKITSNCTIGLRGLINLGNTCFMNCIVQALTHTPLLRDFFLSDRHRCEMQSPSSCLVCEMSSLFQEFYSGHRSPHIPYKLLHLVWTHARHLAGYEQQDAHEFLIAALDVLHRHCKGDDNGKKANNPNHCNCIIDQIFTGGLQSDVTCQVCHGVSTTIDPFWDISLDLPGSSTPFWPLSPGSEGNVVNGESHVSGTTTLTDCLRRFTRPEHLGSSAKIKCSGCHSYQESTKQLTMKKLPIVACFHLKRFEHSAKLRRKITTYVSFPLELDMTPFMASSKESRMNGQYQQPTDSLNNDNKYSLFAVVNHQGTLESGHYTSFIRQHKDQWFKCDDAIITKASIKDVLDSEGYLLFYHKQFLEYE
UniProt Q70EL2, sequence (Q70EL2 whole entry): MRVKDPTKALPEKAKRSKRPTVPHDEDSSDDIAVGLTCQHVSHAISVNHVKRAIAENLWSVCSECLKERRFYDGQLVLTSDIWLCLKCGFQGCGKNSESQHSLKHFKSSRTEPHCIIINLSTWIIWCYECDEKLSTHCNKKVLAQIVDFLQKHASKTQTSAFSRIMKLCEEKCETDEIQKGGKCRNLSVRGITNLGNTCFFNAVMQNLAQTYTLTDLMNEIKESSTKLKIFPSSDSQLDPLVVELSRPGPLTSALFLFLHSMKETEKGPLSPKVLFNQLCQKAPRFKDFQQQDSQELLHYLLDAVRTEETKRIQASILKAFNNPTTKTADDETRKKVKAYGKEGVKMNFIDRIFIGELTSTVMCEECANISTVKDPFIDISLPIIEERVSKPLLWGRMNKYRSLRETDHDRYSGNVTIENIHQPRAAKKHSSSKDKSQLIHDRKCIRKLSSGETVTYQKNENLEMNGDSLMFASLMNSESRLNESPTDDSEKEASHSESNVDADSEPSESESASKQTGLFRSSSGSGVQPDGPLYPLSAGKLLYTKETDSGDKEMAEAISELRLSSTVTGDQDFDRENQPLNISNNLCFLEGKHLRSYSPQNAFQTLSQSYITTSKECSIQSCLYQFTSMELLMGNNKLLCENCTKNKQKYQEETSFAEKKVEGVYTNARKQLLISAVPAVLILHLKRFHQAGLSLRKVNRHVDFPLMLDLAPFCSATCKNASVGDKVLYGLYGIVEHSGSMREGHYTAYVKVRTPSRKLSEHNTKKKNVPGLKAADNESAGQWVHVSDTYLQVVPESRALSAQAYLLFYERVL
UniProt Q9Y5T5, sequence (Q9Y5T5 whole entry, looked up): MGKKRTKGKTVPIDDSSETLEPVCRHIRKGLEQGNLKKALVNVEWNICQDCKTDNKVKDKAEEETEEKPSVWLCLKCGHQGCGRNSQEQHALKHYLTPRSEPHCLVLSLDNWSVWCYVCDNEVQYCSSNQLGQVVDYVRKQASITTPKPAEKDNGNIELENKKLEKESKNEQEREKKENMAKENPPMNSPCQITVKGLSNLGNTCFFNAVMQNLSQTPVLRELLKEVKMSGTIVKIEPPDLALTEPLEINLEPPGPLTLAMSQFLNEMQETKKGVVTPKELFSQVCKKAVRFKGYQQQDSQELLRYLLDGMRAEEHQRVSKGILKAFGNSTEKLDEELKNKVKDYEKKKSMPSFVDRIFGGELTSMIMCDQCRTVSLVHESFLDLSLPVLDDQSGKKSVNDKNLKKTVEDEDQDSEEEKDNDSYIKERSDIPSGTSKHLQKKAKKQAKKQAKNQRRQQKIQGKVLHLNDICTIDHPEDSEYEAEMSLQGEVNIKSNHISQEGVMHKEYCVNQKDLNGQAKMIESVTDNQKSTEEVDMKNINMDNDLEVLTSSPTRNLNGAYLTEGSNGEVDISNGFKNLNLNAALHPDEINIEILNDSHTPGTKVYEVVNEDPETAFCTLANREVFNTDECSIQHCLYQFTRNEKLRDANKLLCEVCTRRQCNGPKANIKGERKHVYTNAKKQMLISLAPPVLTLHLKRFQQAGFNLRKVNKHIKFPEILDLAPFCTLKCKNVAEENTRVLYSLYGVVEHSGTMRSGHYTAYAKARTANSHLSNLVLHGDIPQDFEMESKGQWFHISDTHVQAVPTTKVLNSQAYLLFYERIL
UniProt Q01804, sequence (Q01804 whole entry): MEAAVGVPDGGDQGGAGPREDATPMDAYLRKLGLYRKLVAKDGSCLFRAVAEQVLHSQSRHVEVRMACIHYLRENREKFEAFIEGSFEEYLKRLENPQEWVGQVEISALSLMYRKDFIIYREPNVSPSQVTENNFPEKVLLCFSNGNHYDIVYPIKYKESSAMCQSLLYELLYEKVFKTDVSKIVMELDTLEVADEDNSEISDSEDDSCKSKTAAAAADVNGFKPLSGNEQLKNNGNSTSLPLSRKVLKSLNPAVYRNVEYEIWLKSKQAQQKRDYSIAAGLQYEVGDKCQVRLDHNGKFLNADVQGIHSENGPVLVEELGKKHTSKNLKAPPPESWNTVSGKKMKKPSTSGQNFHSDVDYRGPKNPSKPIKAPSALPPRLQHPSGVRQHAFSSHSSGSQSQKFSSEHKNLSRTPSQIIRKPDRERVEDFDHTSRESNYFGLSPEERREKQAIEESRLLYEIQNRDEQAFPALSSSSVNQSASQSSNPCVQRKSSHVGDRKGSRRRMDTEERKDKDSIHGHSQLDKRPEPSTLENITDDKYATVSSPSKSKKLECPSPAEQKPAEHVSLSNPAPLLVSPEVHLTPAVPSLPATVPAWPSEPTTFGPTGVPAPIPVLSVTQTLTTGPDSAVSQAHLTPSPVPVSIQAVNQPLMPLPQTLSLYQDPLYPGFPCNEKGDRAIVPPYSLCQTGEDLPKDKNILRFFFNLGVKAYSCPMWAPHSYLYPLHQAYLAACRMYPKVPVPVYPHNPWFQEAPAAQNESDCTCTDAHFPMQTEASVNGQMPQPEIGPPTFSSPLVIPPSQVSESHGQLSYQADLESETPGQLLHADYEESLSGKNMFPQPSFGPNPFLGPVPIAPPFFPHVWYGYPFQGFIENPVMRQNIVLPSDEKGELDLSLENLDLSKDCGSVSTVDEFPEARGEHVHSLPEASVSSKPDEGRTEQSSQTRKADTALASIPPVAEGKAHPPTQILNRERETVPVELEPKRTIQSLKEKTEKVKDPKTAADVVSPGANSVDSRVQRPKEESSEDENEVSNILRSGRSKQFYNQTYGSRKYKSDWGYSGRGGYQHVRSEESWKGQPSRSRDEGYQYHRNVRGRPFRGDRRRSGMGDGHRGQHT
UniProt P09936, sequence (P09936 whole entry, looked up): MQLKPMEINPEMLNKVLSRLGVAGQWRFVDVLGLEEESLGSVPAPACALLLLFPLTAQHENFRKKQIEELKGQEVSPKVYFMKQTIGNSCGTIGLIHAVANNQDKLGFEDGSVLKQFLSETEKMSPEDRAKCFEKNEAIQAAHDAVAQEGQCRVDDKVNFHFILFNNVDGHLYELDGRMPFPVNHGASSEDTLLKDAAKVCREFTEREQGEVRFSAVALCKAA
UniProt O00303, sequence (O00303 whole entry): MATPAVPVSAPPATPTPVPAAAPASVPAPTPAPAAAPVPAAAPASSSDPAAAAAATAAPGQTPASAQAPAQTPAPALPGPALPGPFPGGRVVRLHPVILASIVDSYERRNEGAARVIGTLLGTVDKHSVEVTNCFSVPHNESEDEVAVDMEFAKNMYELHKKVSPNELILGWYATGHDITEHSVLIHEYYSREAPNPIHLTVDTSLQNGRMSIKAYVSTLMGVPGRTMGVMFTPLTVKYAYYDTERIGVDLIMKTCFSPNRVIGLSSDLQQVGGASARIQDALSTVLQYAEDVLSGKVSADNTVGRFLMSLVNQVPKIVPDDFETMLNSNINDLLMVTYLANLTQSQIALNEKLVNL

Row | Target | log2 ratio of Biotin-Ahx-Ub-VS probe labelling
1 | USP38 (UniProt Q8NB14) | -0.219 (inactive)
2 | USP22 (UniProt Q9UPT9) | 0.0772 (inactive)
3 | UniProt Q9UGI0 | -0.46 (inactive)
4 | EIF3F (UniProt O00303) | 0.000219 (inactive)
5 | PRPF8 (UniProt Q6P2Q9) | -0.0469 (inactive)
6 | UniProt Q8TE49 | -0.765 (inactive)
7 | USP16 (UniProt Q9Y5T5) | -0.176 (inactive)
8 | VCPIP1 (UniProt Q96JH7) | -0.312 (inactive)
9 | UniProt Q70EL2 | -0.267 (inactive)
10 | YOD1 (UniProt Q5VVQ6) | -0.0389 (inactive)
11 | USP7 (UniProt Q93009) | -0.163 (inactive)
12 | ALG13 (UniProt Q9NP73) | -0.154 (inactive)
13 | ATXN3 (UniProt P54252) | -0.261 (inactive)
14 | USP5 (UniProt P45974) | -0.165 (inactive)
15 | OTUD7B (UniProt Q6GQQ9) | -1.16 (active)
16 | USP8 (UniProt P40818) | -0.191 (inactive)
17 | BAP1 (UniProt Q92560) | -1.04 (active)
18 | OTUD4 (UniProt Q01804) | -1.46 (active)
19 | COPS5 (UniProt Q92905) | 0.531 (inactive)
20 | UCHL1 (UniProt P09936) | -0.205 (inactive)

Same assay, conditions: compound concentration: 200uM; treatment time: 3 h

Row | Target | log2 ratio of Biotin-Ahx-Ub-VS probe labelling
21 | USP38 (UniProt Q8NB14) | -0.177 (inactive)
22 | USP22 (UniProt Q9UPT9) | -0.266 (inactive)
23 | UniProt Q9UGI0 | 0.243 (inactive)
24 | EIF3F (UniProt O00303) | 0.192 (inactive)
25 | PRPF8 (UniProt Q6P2Q9) | -0.0301 (inactive)
26 | UniProt Q8TE49 | -1.08 (active)
27 | USP16 (UniProt Q9Y5T5) | -0.253 (inactive)
28 | VCPIP1 (UniProt Q96JH7) | -0.217 (inactive)
29 | UniProt Q70EL2 | 0.248 (inactive)
30 | YOD1 (UniProt Q5VVQ6) | 0.0083 (inactive)
31 | USP7 (UniProt Q93009) | -0.0621 (inactive)
32 | ALG13 (UniProt Q9NP73) | 0.381 (inactive)
33 | ATXN3 (UniProt P54252) | 0.039 (inactive)
34 | USP5 (UniProt P45974) | -0.145 (inactive)
35 | OTUD7B (UniProt Q6GQQ9) | -3.09 (active)
36 | USP8 (UniProt P40818) | -0.0614 (inactive)
37 | BAP1 (UniProt Q92560) | -2.81 (active)
38 | OTUD4 (UniProt Q01804) | -1.76 (active)
39 | COPS5 (UniProt Q92905) | 0.0873 (inactive)
40 | UCHL1 (UniProt P09936) | -0.155 (inactive)
